# Results from publication PMC5540273 (PLoS ONE, 2017).
# Tests used:
# Settings in all cases: concentration: 1 μM, replicates: in singlicate; n = 1
# PRKCD = system: PRKCD
# PRKCE = system: PRKCE
# PRKCH = system: PRKCH
# PRKCI = system: PRKCI
# PRKCQ = system: PRKCQ
# PRKD1 = system: PRKD1
# PRKD2 = system: PRKD2
# PRKD3 = system: PRKD3
# PRKG1 = system: PRKG1
# PRKG2 = system: PRKG2
# 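Further: KINOMEscan kinase panel screen.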
compound,measurement,setting,value
CN1c2ccc(-c3ccc(C(=O)NCCO)cc3)cc2-c2[nH]ncc2S1(=O)=O,%Inh,PRKCD,26%
same,%Inh,PRKCE,12%
same,%Inh,PRKCH,8%
same,%Inh,PRKCI,0%
same,%Inh,PRKCQ,1%
same,%Inh,PRKD1,0%
same,%Inh,PRKD2,34%
same,%Inh,PRKD3,0%
same,%Inh,PRKG1,61%
same,%Inh,PRKG2,9%
Cn1ccc2ncnc(Nc3ccc(Oc4cccc(Cl)c4)c(Cl)c3)c21,%Inh,PRKCD,30%
same,%Inh,PRKCE,13%
same,%Inh,PRKCH,3%
same,%Inh,PRKCI,0%
same,%Inh,PRKCQ,60%
same,%Inh,PRKD1,0%
same,%Inh,PRKD2,30%
same,%Inh,PRKD3,0%
same,%Inh,PRKG1,0%
same,%Inh,PRKG2,0%
COc1ccc(NC(=O)c2ccc(-c3cc(-c4nnc(C)o4)ccc3C)cc2)cc1 [GW595885],%Inh,PRKCD,0%
same,%Inh,PRKCE,4%
same,%Inh,PRKCH,8%
same,%Inh,PRKCI,0%
same,%Inh,PRKCQ,9%
same,%Inh,PRKD1,2%
same,%Inh,PRKD2,0%
same,%Inh,PRKD3,0%
same,%Inh,PRKG1,4%
same,%Inh,PRKG2,0%
NC(=O)c1sc(-n2cnc3ccccc32)cc1OCc1ccccc1F [GSK1024306],%Inh,PRKCD,0%
same,%Inh,PRKCE,12%
same,%Inh,PRKCH,17%
same,%Inh,PRKCI,0%
same,%Inh,PRKCQ,0%
same,%Inh,PRKD1,0%
same,%Inh,PRKD2,7%
same,%Inh,PRKD3,0%
same,%Inh,PRKG1,12%
same,%Inh,PRKG2,0%
CNc1nccc(-c2c(-c3ccc(F)cc3)ncn2C2CCN(C)CC2)n1 [SB-222903],%Inh,PRKCD,10%
same,%Inh,PRKCE,2%
same,%Inh,PRKCH,0%
same,%Inh,PRKCI,0%
same,%Inh,PRKCQ,0%
same,%Inh,PRKD1,0%
same,%Inh,PRKD2,19%
same,%Inh,PRKD3,0%
same,%Inh,PRKG1,14%
same,%Inh,PRKG2,0%
